Screening data from PubChem.
CYP2C19 activ = activators of human cytochrome P450 2C19; P33261; recombinant CYP2C19, luciferin-H EGE luminescence; stronger effect = higher value; 0 = fully inhibited enzyme, 1 = untreated enzyme; activation factor at 5 µM; 96,000 tested, under 10 active; AID 1025;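 active = activation factor of at least 2 at 5 µM in the primary screen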
Target sequence (P33261 whole entry, looked up): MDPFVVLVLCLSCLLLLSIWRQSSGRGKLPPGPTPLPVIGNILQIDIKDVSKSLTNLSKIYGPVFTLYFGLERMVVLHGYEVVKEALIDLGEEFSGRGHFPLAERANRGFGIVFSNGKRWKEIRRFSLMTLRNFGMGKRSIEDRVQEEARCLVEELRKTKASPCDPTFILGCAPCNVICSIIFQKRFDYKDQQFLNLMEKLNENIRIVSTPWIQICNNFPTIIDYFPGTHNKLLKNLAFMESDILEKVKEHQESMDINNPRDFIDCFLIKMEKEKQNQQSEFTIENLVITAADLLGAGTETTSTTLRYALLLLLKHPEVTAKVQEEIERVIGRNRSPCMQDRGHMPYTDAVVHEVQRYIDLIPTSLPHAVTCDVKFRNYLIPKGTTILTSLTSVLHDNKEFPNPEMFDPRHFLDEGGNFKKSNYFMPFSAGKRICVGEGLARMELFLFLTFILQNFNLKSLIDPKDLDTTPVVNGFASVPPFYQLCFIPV
PostGolgi yeast = growth inhibition of a yeast mutant, post-Golgi transport screen. post-Golgi transport phenotypic cell assay. inhibition, % at 10 µM. 0.9% of 98,000 active. AID 739;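 note: yeast cells grown in 1536-well plates; yeast grown about 18 h at 30C before absorbance read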
PostGolgi ctrl = growth of the yeast control strain, post-Golgi counter-screen. efflux-deficient yeast background strain, growth absorbance A615, 16 h. inhibition, % at 10 µM. 5% of 98,000 active
CYP2C19 inhib = blocks human cytochrome P450 2C19 | P33261 | CYP2C19 Supersomes, luciferin-H EGE luminescence, 30 min | inhibition, % at 5 µM | 21% of 96,000 active | AID 778;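 active = CYP2C19 inhibition above a set limit at 5 µM in the primary screen, cut at about 50% in these data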
CYP2C9 inhib = inhibitors of human CYP2C9; P11712; CYP2C9 Supersomes, luciferin-H conversion, luminescence; inhibition, % at 5 µM; 20% of 96,000 active; AID 777;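 active = blocking of liver enzyme CYP2C9 beyond about 50% at 5 µM, limit read from the data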
CYP2C9 act = CYP2C9 (human) activation; recombinant CYP2C9, luciferin-H conversion, luminescence; stronger effect = higher value; factor 1 = untreated enzyme, 0 = blocked; P11712; activation factor at 5 µM; 1.4% of 96,000 active; AID 1024;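 active = activation factor of 2 or more for CYP2C9 at a 5 µM dose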
Numbers stand for hits; . = inactive; / = not tested or not shown. Only some compounds are listed: those with a hit (about 32% of all), similar ones and a draw of the others. Cut-off read from the data, not from the text of the source, unless noted: active = inhibition above about 30%; inactive = the rest.

SMILES	CYP2C19 activ	PostGolgi yeast	PostGolgi ctrl	CYP2C19 inhib	CYP2C9 inhib	CYP2C9 act
COC(=O)C1=C(C)NC(=O)NC1c1cccc(OC)c1OCc1ccccc1 (centres undefined)	.	.	.	.	76.7	.
COC(=O)C1=C(C)OC(N)=C(C#N)C1c1ccc(OC)c(CSc2ccccn2)c1 (centres undefined)	.	.	.	79	89	.
N#C/C(=C/N1CCOCC1)c1ccccc1	.	.	.	53	.	.
CCS(=O)(=O)N1CCCC(C(=O)NCCCOC)C1 (centres undefined)	.	.	.	.	.	.
O=C(CN1C(=O)C2CCCN2c2ncc(Cl)cc21)NCc1ccc2c(c1)OCO2 (centres undefined)	.	.	.	.	.	.
COc1ccc(C(=O)N2CCN(c3c(C)cccc3C)CC2)cc1OC	.	.	.	.	.	.
COC(=O)c1ccc(CSc2nc(N3CCOCC3)c3c(c2C#N)CC(C)(C)OC3)o1	.	.	.	68.6	97.8	.
CC(C)c1ccccc1NC(=O)c1cccc(NC(=O)c2ccccc2)c1	.	.	.	.	69.3	.
COc1cccc(-n2c(SC)nnc2-c2c[nH]c3ccccc23)c1	.	.	.	62.0	.	.
Cc1ccsc1/C=C/c1ccc2ccccc2n1	.	.	.	.	.	.
CCOC(=O)C1C2C=CC3(CN(C4CCCC4)C(=O)C13)O2 (centres undefined)	.	.	.	.	.	.
O=C(CN1CCN(c2nc(-c3ccccc3)cs2)CC1)Nc1ccc2c(c1)OCO2	.	.	.	.	.	.
COc1ccc(CN2C(=O)CCC2(C)C(=O)NCc2cccnc2)c(OC)c1 (centres undefined)	.	.	.	.	.	.
CC(C)NC(=O)c1ccc2c(=O)n(C3CCCC3)c(=S)[nH]c2c1	.	.	.	.	.	.
Cc1ccc(NC(=S)NNc2ncc(C(F)(F)F)cc2Cl)c(C)c1	.	.	.	67	.	.
O=Nc1c(O)n(Cc2ccc(Cl)cc2)c2ccccc12	.	.	.	83.6	89.8	.
Cc1ccc(-c2cccc(NC(=O)C3C4C=CC(C4)C3C(=O)O)c2)o1 (centres undefined)	.	.	.	.	.	.
CCCOC(=O)c1ccc(NC(=O)Oc2ccccc2)cc1	.	.	.	.	.	.
CCOC(=O)c1c(CN2CCCCC2)n(C)c2cc(Br)c(O)cc12	.	.	.	71	.	.
COc1ccc(C2/C(=C(/O)c3ccc(Cl)cc3)C(=O)C(=O)N2CCN2CCOCC2)c(OC)c1 (centres undefined)	.	.	.	.	.	.
COC(=O)c1ccc(/C=N/NC(=O)CC(=O)NC(C)C)cc1	.	.	.	.	.	.
Cn1ccnc1SCC(=O)c1cc2ccccc2o1	.	.	.	59.4	.	.
COc1cc(C2NC(=O)NC(C)=C2C(=O)NCc2ccccc2)c(Cl)cc1O (centres undefined)	.	.	.	.	.	.
COc1ccc2[nH]c(=O)c(CN(CC3CCCO3)C(=O)Nc3ccccc3OC)cc2c1 (centres undefined)	.	.	.	.	.	.
CCOC(=O)Nc1ccc(S(=O)(=O)Nn2cnnc2)cc1	.	.	.	.	.	.
SMILES	CYP2C19 activ	PostGolgi yeast	PostGolgi ctrl	CYP2C19 inhib	CYP2C9 inhib	CYP2C9 act
O=C(O)c1cccc(C(=O)Nc2cccc(NC(=O)C3CCCO3)c2)c1 (centres undefined)	.	.	.	62	.	.
CC(=O)Nc1nc2ccc(-c3nc4ccccc4o3)cc2s1	/	.	.	/	/	/
Cc1cccc(C)c1NC(=O)CSc1nnc(-c2ccco2)n1N	.	.	.	57	.	.
CC(C)C1S/C(=N/N=C/c2cccs2)NC1=O (centres undefined)	.	.	.	.	.	.
COc1ccc(OC)c(NC(=O)C2CCCN(S(=O)(=O)c3cccc4nsnc34)C2)c1 (centres undefined)	.	.	.	67	.	.
COc1ccc(Br)cc1/C=C/C(=O)Nc1c(C)cccc1C	.	.	.	.	.	2.1
CC(C)COc1ccc(C(=O)CCN2CCCCC2)cc1	.	.	44	.	.	.
O=C(NCCC1=CCCCC1)C1CCN(S(=O)(=O)N2CCOCC2)CC1	.	.	.	.	.	.
O=C(Cn1c(C(F)(F)F)nc2ccccc21)Oc1cccc(C(F)(F)F)c1	.	.	.	.	.	.
Cc1ccc(NC(=S)NNC(=O)c2ccccc2OC(F)F)cc1	.	.	.	.	55.9	.
COc1cc(OC)cc(-c2nc(-c3ccccc3)no2)c1	.	.	.	.	.	.
Cc1ccc(C)c(N=Nc2nc3ccccc3n2C)c1	.	.	.	66.2	.	.
CC1CN(CCCOc2ccccc2[N+](=O)[O-])CC(C)O1 (centres undefined)	.	.	.	.	.	.
COC(=O)c1ccc(CSc2nnc(Nc3cccc(OC)c3)s2)o1	.	.	.	.	.	.
Cc1cc(C)c(C#N)c(SCC(=O)CC(=O)OC(C)C)n1	.	.	.	91.3	52.8	.
CCN1CC(O)=C(c2nc3ccccc3s2)C1=N	.	.	.	.	.	.
Cc1cc2c(N=O)c(NO)ccc2[nH]1	.	.	.	.	.	.
COc1ccccc1/C=N/NC(=Nc1ccc(C)cc1)c1nc2ccccc2s1	.	.	.	.	.	.
NC(=O)c1ccsc1NC(=O)COC(=O)C1CCCN1C(=O)c1cccs1 (centres undefined)	.	.	.	72.4	72.3	.
Cc1nn(C)c(Oc2ccc(Cl)cc2)c1C(=O)O	.	.	.	.	.	.
Cc1ccc(C(=O)NNC(=O)C2CCCN(c3ncccn3)C2)cc1 (centres undefined)	.	.	.	.	.	.
O=S(=O)(Nc1nc2ccccc2[nH]1)c1ccc(Cl)cc1	.	.	.	58.0	.	.
Cn1c(=O)n(C)c2cc(NS(=O)(=O)c3ccc4c(c3)CCCC4)ccc21	.	.	.	95	.	.
CC1/C(=C\c2ccc(Cl)cc2)C(=O)C2CC1C2(C)C (centres undefined)	.	.	.	76.8	64.9	.
Cc1cccc(N(Cc2ccccc2F)S(C)(=O)=O)c1	.	.	.	52	.	.
COc1cc(C)c(Cl)cc1S(=O)(=O)NCCCN1CCOCC1	.	.	.	66	.	.
C=C(C)Cn1c(SCC#N)nc2ccccc2c1=O	.	.	.	.	.	.
c1cncc(-c2nc(-c3ccc4c(c3)OCO4)cs2)c1	.	.	.	69	.	.
CCN1CCN(CCCNC(=O)c2cc3cc4ccc(OC)cc4nc3o2)CC1	.	.	35	.	.	.
CC1C(O)=C(c2nc3ccccc3[nH]2)C(=N)N1c1ccccc1 (centres undefined)	.	.	.	.	.	.
